The supplement of paper PMC11732987, “Enantioselective OTUD7B fragment discovery through chemoproteomics screening and high-throughput optimisation” (Communications Chemistry, 2025)

Legend:
Experiment in all cases: log2 ratio of Biotin-Ahx-Ub-VS probe labelling (fragment/DMSO); higher = less target engagement (more negative = stronger competition), active = hit call of the paper (q ≤ 0.05, log2 ratio ≤ -1)
Details in all cases: compound concentration: 200 uM; treatment time: 3 h
[1] = molecular target: T1, OTUD6B (UniProt Q8N6M0)
T1 sequence (whole entry): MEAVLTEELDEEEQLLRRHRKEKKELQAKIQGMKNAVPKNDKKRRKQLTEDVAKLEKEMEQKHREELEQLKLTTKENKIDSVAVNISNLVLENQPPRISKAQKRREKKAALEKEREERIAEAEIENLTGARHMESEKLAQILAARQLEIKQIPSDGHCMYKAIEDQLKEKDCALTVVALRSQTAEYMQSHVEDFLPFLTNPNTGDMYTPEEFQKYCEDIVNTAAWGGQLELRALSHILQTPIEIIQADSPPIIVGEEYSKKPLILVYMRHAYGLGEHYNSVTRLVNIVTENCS
Procedure, shortened: (§1)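 The table lists average log2 ratios of fragment over vehicle, from an unpaired t-test on global-median-normalised Spectronaut label-free quantities. Proteins with ≥2 unique peptides were used. Samples were HEK293T lysate (495 µg) treated in triplicate with fragment at 200 µM or vehicle for 3 h, then with Biotin-Ahx-Ub-VS (0.5 µM final) for 1 h, with labelled DUBs NeutrAvidin-enriched and run by diaPASEF LC-MS/MS.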

[2] = molecular target: T2, OTUD7B (UniProt Q6GQQ9)
T2 sequence (whole entry): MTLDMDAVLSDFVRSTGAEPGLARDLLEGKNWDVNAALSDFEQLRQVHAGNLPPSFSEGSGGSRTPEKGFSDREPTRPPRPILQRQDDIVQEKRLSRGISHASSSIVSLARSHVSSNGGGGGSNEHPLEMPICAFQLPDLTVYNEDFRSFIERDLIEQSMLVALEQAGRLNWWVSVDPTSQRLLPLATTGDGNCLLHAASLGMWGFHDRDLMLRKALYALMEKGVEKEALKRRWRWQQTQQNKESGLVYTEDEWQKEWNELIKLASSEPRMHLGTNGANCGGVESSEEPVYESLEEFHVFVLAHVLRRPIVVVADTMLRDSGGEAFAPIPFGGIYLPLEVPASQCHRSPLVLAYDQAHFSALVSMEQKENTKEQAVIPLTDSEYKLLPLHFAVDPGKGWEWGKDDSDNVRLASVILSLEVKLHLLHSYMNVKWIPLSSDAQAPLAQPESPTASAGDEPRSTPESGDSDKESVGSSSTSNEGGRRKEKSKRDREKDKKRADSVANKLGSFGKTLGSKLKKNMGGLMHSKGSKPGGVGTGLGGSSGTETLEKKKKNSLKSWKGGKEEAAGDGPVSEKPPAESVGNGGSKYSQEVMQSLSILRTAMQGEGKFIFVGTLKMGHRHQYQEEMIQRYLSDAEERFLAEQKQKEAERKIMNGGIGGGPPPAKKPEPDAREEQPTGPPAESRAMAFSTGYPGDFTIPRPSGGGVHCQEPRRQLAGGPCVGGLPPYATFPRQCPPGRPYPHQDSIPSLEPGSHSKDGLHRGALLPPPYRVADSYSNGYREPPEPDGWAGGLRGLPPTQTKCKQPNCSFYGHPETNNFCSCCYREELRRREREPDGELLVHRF
Procedure, shortened: as §1

[3] = molecular target: PRPF8 (UniProt Q6P2Q9)
Procedure, shortened: as §1

[4] = molecular target: T3, PSMD7 (UniProt P51665)
T3 sequence (whole entry): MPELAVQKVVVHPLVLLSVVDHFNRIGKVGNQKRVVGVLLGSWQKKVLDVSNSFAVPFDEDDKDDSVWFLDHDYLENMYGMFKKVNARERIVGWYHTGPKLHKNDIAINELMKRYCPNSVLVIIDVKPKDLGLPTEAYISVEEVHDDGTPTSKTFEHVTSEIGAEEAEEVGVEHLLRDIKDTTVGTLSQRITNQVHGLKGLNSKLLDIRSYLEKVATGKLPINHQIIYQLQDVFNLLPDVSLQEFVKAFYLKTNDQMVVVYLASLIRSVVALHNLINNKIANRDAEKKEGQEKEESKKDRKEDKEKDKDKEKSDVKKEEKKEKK
Procedure, shortened: as §1

[5] = molecular target: UCHL1 (UniProt P09936)
Chain of UCHL1 (P09936 whole entry, looked up): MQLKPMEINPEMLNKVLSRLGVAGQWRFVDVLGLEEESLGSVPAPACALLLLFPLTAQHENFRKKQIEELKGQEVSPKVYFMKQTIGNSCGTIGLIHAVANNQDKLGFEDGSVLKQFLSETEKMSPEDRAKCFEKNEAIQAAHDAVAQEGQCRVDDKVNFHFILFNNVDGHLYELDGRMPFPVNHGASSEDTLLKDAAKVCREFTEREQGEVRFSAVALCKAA
Procedure, shortened: as §1

[6] = molecular target: T4, UCHL3 (UniProt P15374)
T4 sequence (whole entry): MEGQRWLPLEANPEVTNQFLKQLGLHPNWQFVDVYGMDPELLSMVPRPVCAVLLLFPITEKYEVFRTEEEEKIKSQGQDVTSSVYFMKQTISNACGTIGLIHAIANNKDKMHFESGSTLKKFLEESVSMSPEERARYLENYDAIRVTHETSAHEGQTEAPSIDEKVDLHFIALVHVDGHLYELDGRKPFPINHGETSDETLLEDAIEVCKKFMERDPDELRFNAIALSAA
Procedure, shortened: as §1

[7] = molecular target: T5, UCHL5 (UniProt Q9Y5K5)
T5 sequence (whole entry): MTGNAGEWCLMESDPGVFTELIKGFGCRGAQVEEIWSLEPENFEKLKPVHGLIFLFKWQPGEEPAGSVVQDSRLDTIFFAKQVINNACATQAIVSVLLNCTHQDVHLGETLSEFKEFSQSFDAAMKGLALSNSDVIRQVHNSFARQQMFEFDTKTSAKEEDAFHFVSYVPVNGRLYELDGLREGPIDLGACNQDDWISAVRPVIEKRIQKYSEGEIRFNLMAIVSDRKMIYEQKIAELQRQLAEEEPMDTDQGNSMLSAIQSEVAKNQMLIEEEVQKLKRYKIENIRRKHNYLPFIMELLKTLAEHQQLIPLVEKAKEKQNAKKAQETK
Procedure, shortened: as §1

[8] = molecular target: USP10 (UniProt Q14694)
Chain of USP10 (Q14694 whole entry): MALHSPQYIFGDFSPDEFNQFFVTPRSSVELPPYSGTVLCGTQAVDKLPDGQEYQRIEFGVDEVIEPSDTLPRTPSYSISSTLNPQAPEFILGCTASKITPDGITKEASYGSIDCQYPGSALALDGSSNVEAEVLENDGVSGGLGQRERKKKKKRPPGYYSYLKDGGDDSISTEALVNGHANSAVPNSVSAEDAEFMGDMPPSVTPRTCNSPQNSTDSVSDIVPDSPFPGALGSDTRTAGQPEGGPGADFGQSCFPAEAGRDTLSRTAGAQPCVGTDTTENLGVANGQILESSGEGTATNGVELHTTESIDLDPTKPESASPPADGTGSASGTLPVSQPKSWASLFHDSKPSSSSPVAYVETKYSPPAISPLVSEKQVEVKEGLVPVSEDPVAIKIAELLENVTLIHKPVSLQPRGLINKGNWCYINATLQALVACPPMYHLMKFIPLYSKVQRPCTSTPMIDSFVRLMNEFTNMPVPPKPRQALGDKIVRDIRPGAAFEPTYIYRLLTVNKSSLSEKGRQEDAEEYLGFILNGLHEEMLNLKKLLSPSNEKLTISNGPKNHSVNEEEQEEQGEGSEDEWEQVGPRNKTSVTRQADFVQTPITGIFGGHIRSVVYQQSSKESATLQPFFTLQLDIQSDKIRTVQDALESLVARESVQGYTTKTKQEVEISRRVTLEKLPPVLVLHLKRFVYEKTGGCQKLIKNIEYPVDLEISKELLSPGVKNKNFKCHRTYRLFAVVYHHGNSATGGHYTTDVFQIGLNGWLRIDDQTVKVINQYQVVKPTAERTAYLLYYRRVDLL
Procedure, shortened: as §1

[9] = molecular target: T6, USP15 (UniProt Q9Y4E8)
T6 sequence (whole entry): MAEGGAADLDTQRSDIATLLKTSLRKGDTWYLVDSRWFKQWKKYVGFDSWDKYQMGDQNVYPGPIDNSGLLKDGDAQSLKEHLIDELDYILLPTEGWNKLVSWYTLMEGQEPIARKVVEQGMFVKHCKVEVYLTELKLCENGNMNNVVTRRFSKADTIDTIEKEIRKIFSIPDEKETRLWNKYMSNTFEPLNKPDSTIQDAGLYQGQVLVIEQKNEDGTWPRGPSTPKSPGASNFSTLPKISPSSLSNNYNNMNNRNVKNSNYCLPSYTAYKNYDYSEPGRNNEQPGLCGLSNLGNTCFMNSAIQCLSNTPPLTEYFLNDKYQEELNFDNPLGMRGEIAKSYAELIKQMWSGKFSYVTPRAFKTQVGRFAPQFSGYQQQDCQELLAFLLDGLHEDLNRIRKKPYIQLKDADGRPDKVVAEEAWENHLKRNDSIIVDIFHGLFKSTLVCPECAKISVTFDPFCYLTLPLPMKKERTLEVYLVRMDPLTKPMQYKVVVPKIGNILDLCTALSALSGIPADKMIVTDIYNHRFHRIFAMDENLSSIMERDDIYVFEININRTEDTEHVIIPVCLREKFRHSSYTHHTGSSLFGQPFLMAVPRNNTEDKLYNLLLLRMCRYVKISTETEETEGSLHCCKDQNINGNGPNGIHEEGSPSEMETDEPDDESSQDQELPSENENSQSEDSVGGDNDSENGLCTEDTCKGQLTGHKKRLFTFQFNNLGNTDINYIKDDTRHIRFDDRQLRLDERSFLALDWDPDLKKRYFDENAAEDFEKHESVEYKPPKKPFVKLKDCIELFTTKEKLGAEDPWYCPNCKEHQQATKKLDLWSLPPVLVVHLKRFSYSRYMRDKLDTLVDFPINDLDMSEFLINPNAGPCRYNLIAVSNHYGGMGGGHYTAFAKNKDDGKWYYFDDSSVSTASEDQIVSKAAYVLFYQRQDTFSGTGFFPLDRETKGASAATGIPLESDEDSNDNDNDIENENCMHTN
Procedure, shortened: as §1

[10] = molecular target: USP16 (UniProt Q9Y5T5)
Chain of USP16 (Q9Y5T5 whole entry, looked up): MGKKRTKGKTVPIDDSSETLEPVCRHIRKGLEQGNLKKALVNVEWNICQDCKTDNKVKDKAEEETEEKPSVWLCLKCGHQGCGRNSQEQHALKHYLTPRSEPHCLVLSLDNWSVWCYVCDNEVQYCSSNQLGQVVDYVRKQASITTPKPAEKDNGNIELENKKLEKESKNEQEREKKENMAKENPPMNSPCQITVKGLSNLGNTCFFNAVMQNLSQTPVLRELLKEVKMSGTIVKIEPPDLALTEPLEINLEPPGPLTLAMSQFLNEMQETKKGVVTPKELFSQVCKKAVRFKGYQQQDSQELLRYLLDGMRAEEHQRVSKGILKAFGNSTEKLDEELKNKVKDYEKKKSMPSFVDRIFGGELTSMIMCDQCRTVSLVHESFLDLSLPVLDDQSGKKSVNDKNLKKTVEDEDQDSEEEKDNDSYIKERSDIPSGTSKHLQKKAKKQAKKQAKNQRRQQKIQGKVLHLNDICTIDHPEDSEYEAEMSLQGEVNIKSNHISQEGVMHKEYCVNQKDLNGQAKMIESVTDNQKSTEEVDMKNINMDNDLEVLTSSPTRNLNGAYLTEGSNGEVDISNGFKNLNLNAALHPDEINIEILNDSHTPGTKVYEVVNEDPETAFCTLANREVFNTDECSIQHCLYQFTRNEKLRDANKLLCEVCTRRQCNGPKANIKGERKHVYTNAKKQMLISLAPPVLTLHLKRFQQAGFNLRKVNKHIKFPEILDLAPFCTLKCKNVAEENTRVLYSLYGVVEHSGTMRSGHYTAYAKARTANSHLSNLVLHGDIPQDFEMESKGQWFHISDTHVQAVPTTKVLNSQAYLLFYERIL
Procedure, shortened: as §1

Measured: log2 ratio of Biotin-Ahx-Ub-VS probe labelling

Cl.Cn1nc2c(c1CNC(=O)CCl)CCCC2
inactive: [1] -0.361 | [3] -0.184 | [4] -0.299 | [6] 0.314 | [7] -0.368 | [8] -0.24 | [9] -0.224 | [10] -0.4
active: [2] -1.04 | [5] -1.7
